Reference: PubChem BioAssay (NCI)
The panel holds about 79,000 compounds, 15% with a hit somewhere; the sample as a whole holds those more often. Values without a mark were called inactive. The source made the active and inactive calls. Cut-off read from the data, not from the text of the source: active = growth inhibition above about 70%; inactive = the rest.

Tests used:
[1] = NCI Yeast Anticancer Drug Screen. Data for the rad50 strain (AID 155);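 note: 0% = growth of vehicle-only cultures of the same strain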; details: S. cerevisiae rad50 strain growth inhibition, active compounds read high
Procedure, shortened: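 DNA repair mutant yeast, compound exposure, growth read-out; inhibition is taken relative to vehicle.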

[2] = NCI Yeast Anticancer Drug Screen. Data for the mec2-1 strain (AID 157); details: S. cerevisiae mec2-1 strain, active compounds read high
Procedure, shortened: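 Strain: mec2-1 (DNA repair/cell cycle alteration). Compound exposure, then growth measured; inhibition expressed relative to vehicle.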

[3] = NCI Yeast Anticancer Drug Screen. Data for the sgs1 mgt1 strain (AID 161);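 note: 0% = growth of cultures given vehicle only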; details: S. cerevisiae sgs1 mgt1 strain, active compounds read high
Procedure, shortened: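 Inhibition of yeast growth, normalised to vehicle-treated controls, is reported for a strain bearing genetic alterations in DNA damage repair.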

[4] = NCI Yeast Anticancer Drug Screen. Data for the cln2 rad14 strain (AID 165);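 note: 0% = growth equal to vehicle treated cultures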; details: S. cerevisiae cln2 rad14 strain, active compounds read high
Procedure, shortened: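 Compounds are applied to the cln2 rad14 yeast strain, and growth is then compared with that of vehicle-treated cultures to give inhibition.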

[5] = NCI Yeast Anticancer Drug Screen. Data for the bub3 strain (AID 167); details: S. cerevisiae bub3 mutant strain, active compounds read high
Procedure, shortened: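 In this screen, a yeast mutant lacking normal mitotic checkpoint function is challenged with compound. Relative growth versus vehicle gives the inhibition value.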

[6] = NCI Yeast Anticancer Drug Screen. Data for the mlh1 rad18 strain (AID 175); details: S. cerevisiae mlh1 rad18 strain growth inhibition, active compounds read high
Procedure, shortened: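 Read-out is yeast growth inhibition, calculated against vehicle-only controls. The compound was applied to a strain engineered with DNA damage repair alterations.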

[7] = at 5.0 µM (retest, dose inferred, filed as 0.5)
[8] = at 50.0 µM (retest, dose inferred, filed as 5.0)

CC(C)=CCC/C(C)=C/CCC1(C)C=Cc2c(c3ccccc3oc2=O)O1 (stereo not drawn)
growth inhibition [1, 7]: 28%
growth inhibition [1, 8]: 3%
growth inhibition ([1]; at 50.0 µM): 20.1%
growth inhibition [2, 7]: 25%
growth inhibition [2, 8]: 15%
growth inhibition ([2]; at 50.0 µM): 15.2%
growth inhibition [3, 7]: 51%
growth inhibition [3, 8]: 36%
growth inhibition ([3]; at 50.0 µM): 57.6%
growth inhibition [4, 7]: 37%
growth inhibition [4, 8]: 25%
growth inhibition ([4]; at 50.0 µM): 52.3%
growth inhibition [5, 7]: 53%
growth inhibition [5, 8]: 28%
growth inhibition ([5]; at 50.0 µM): 23.1%
growth inhibition [6, 7]: 25%
growth inhibition [6, 8]: 16%
growth inhibition ([6]; at 50.0 µM): 76.5% (active)

CC(=O)NNc1ccc(Cl)cc1[N+](=O)[O-]
growth inhibition [1, 7]: 18%
growth inhibition [1, 8]: 30%
growth inhibition ([1]; at 50.0 µM): 51%
growth inhibition [2, 7]: -5%
growth inhibition [2, 8]: 26%
growth inhibition ([2]; at 50.0 µM): 25.3%
growth inhibition [3, 7]: -6%
growth inhibition [3, 8]: 20%
growth inhibition ([3]; at 50.0 µM): 12.1%
growth inhibition [4, 7]: 5%
growth inhibition [4, 8]: 4%
growth inhibition ([4]; at 50.0 µM): 44.1%
growth inhibition [6, 7]: 28%
growth inhibition [6, 8]: 69%
growth inhibition ([6]; at 50.0 µM): 91% (active)

COC12C=CC(CC1)c1c2c(O)c2ccncc2c1O (stereo not drawn)
growth inhibition [1, 7]: 9%
growth inhibition [1, 8]: 89% (active)
growth inhibition ([1]; at 50.0 µM): 58.1%
growth inhibition [2, 7]: -3%
growth inhibition [2, 8]: 81% (active)
growth inhibition ([2]; at 50.0 µM): 56.7%
growth inhibition [3, 7]: 4%
growth inhibition [3, 8]: 87% (active)
growth inhibition ([3]; at 50.0 µM): 70%
growth inhibition [4, 7]: -3%
growth inhibition [4, 8]: 68%
growth inhibition ([4]; at 50.0 µM): 55.9%
growth inhibition [5, 7]: 18%
growth inhibition [5, 8]: 95% (active)
growth inhibition ([5]; at 50.0 µM): 59.8%
growth inhibition [6, 7]: -3%
growth inhibition [6, 8]: 86% (active)
growth inhibition ([6]; at 50.0 µM): 64.8%

COC(=O)c1ccc(C)cc1C1CN=NC12Cc1cccc(C)c1C2=O (stereo not drawn)
growth inhibition [1, 7]: 1%
growth inhibition [1, 8]: 9%
growth inhibition ([1]; at 50.0 µM): 26.8%
growth inhibition [2, 7]: -1%
growth inhibition [2, 8]: 10%
growth inhibition ([2]; at 50.0 µM): 24.9%
growth inhibition [3, 7]: 16%
growth inhibition [3, 8]: 22%
growth inhibition ([3]; at 50.0 µM): 8.65%
growth inhibition [4, 7]: 5%
growth inhibition [4, 8]: 10%
growth inhibition ([4]; at 50.0 µM): 83.5% (active)
growth inhibition [5, 7]: -2%
growth inhibition [5, 8]: 23%
growth inhibition ([5]; at 50.0 µM): 41.8%
growth inhibition [6, 7]: -1%
growth inhibition [6, 8]: 6%
growth inhibition ([6]; at 50.0 µM): 2.55%

O=C(O)C1C2CC3CC(C2)CC1C3 (stereo not drawn)
growth inhibition [1, 7]: 2%
growth inhibition [1, 8]: 42%
growth inhibition ([1]; at 50.0 µM): 20%
growth inhibition [2, 7]: 8%
growth inhibition [2, 8]: 47%
growth inhibition ([2]; at 50.0 µM): 5.85%
growth inhibition [3, 7]: 7%
growth inhibition [3, 8]: 60%
growth inhibition ([3]; at 50.0 µM): -4.9%
growth inhibition [4, 7]: 3%
growth inhibition [4, 8]: 21%
growth inhibition ([4]; at 50.0 µM): -67.8%
growth inhibition [5, 7]: 16%
growth inhibition [5, 8]: 86% (active)
growth inhibition ([5]; at 50.0 µM): 75.5% (active)
growth inhibition [6, 7]: 0%
growth inhibition [6, 8]: 82% (active)
growth inhibition ([6]; at 50.0 µM): 9.35%

CN1C/C(=C\c2ccc(Cl)cc2)C(=O)/C(=C/c2ccc(Cl)cc2)C1
growth inhibition [1, 7]: 78% (active)
growth inhibition [1, 8]: 98% (active)
growth inhibition ([1]; at 50.0 µM): 87.2% (active)
growth inhibition [2, 7]: 73% (active)
growth inhibition [2, 8]: 99% (active)
growth inhibition ([2]; at 50.0 µM): 88.5% (active)
growth inhibition [3, 7]: 79% (active)
growth inhibition [3, 8]: 99% (active)
growth inhibition ([3]; at 50.0 µM): 91% (active)
growth inhibition [4, 7]: 78% (active)
growth inhibition [4, 8]: 97% (active)
growth inhibition ([4]; at 50.0 µM): 88% (active)
growth inhibition [6, 7]: 83% (active)
growth inhibition [6, 8]: 98% (active)
growth inhibition ([6]; at 50.0 µM): 85.2% (active)

O=C1c2ccccc2SCC12OC2c1ccc(Cl)cc1 (stereo not drawn)
growth inhibition [1, 7]: 9%
growth inhibition [1, 8]: 85% (active)
growth inhibition ([1]; at 50.0 µM): 95% (active)
growth inhibition [2, 7]: 4%
growth inhibition [2, 8]: 88% (active)
growth inhibition ([2]; at 50.0 µM): 93.5% (active)
growth inhibition [3, 7]: 16%
growth inhibition [3, 8]: 92% (active)
growth inhibition ([3]; at 50.0 µM): 95.5% (active)
growth inhibition [4, 7]: 1%
growth inhibition [4, 8]: 87% (active)
growth inhibition ([4]; at 50.0 µM): 92% (active)
growth inhibition [6, 7]: 12%
growth inhibition [6, 8]: 91% (active)
growth inhibition ([6]; at 50.0 µM): 95.1% (active)

O=C(/C=N/O)Nc1ccc(Cl)c(I)c1
growth inhibition [1, 7]: -32%
growth inhibition [1, 8]: 83% (active)
growth inhibition ([1]; at 50.0 µM): 85.2% (active)
growth inhibition [2, 7]: -15%
growth inhibition [2, 8]: 87% (active)
growth inhibition ([2]; at 50.0 µM): 86.5% (active)
growth inhibition [3, 7]: -17%
growth inhibition [3, 8]: 85% (active)
growth inhibition ([3]; at 50.0 µM): 80.2% (active)
growth inhibition [4, 7]: 5%
growth inhibition [4, 8]: 88% (active)
growth inhibition ([4]; at 50.0 µM): 81.9% (active)
growth inhibition [5, 7]: -9%
growth inhibition [5, 8]: 93% (active)
growth inhibition ([5]; at 50.0 µM): 86.8% (active)
growth inhibition [6, 7]: -24%
growth inhibition [6, 8]: 92% (active)
growth inhibition ([6]; at 50.0 µM): 84.6% (active)

COc1cc(/C=C\C(=O)c2cccc(O)c(=O)c2)cc(OC)c1OC
growth inhibition [1, 7]: -3%
growth inhibition [1, 8]: 53%
growth inhibition ([1]; at 50.0 µM): 69.1%
growth inhibition [2, 7]: 1%
growth inhibition [2, 8]: 65%
growth inhibition ([2]; at 50.0 µM): 50.5%
growth inhibition [3, 7]: 16%
growth inhibition [3, 8]: 83% (active)
growth inhibition ([3]; at 50.0 µM): 63.5%
growth inhibition [4, 7]: -15%
growth inhibition [4, 8]: 50%
growth inhibition ([4]; at 50.0 µM): 5.6%
growth inhibition [6, 7]: 7%
growth inhibition [6, 8]: 89% (active)
growth inhibition ([6]; at 50.0 µM): 54.9%

CC1=C(C(=S)Nc2ccc(Cl)c(C(=O)OC(C)C)c2)SCCO1
growth inhibition [1, 7]: 27%
growth inhibition [1, 8]: 71% (active)
growth inhibition ([1]; at 50.0 µM): 89.6% (active)
growth inhibition [2, 7]: 19%
growth inhibition [2, 8]: 54%
growth inhibition ([2]; at 50.0 µM): 90.2% (active)
growth inhibition [3, 7]: 27%
growth inhibition [3, 8]: 90% (active)
growth inhibition ([3]; at 50.0 µM): 91.5% (active)
growth inhibition [4, 7]: 25%
growth inhibition [4, 8]: 64%
growth inhibition ([4]; at 50.0 µM): 47.4%
growth inhibition [5, 7]: 26%
growth inhibition [5, 8]: 95% (active)
growth inhibition ([5]; at 50.0 µM): 87.1% (active)
growth inhibition [6, 7]: 21%
growth inhibition [6, 8]: 50%
growth inhibition ([6]; at 50.0 µM): 63.8%
